From PubChem
GDH-TPI counter – inhibits GDH-TPI coupling enzymes, artifact for Mtb FBA screen; GDH-TPI coupled enzyme counterscreen, NADH absorbance; inhibition, % at 4.8 µM; 360,000 compounds, 1.2% hits; AID 588335;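 also: 0% = DMSO wells and 100% = wells lacking the enzyme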
DUSP3 inh – DUSP3 (human) phosphatase inhibition; recombinant VHR phosphatase, pNPP absorbance; inhibition, % at 13.3 µM; 290,000 compounds, 0.52% hits; AID 1654; in the data active = inhibition above about 50%
Target sequence (P51452 whole entry, looked up): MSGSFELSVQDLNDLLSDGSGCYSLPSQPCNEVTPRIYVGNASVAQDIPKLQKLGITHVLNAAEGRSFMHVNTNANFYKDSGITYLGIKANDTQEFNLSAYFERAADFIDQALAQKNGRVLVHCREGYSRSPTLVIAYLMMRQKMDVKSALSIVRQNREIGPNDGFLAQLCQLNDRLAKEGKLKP
Mtb FBA inh – inhibits M. tuberculosis FBA enzyme; inhibition, % at 1 µM; 360,000 compounds, 2.3% hits; P9WQA3; purified M. tuberculosis FBA, fluorescence read-out; in the data active = inhibition above about 27%;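 also: 0% = vehicle and 100% = reference inhibitor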
Target sequence (P9WQA3 whole entry, looked up): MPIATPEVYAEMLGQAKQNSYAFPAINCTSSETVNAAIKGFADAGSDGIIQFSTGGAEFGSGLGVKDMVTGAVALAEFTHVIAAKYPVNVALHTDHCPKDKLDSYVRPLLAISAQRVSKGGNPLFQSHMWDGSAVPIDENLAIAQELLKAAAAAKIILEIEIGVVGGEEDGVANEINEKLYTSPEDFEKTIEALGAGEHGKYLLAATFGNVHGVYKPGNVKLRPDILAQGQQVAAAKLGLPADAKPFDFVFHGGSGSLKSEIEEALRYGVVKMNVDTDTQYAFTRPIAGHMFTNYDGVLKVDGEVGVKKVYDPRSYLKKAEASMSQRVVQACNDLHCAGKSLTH
CCHFV vOTU inh – blocks the CCHF virus ovarian tumor domain protease; CCHFV vOTU protease, Pep-AMC fluorescence; inhibition, % at 11.5 µM; 370,000 compounds, 0.55% hits; AID 651958; also: 0% = vehicle wells with enzyme and 100% = no enzyme wells
SARS 3CLpro inh – SARS-CoV 3CLpro protease inhibition. 290,000 compounds, 0.14% hits. inhibition, % at 6 µM. recombinant SARS-CoV 3CLpro, quenched FRET peptide cleavage. AID 1706; in the data active = inhibition above about 12%
RecA intein inh – inhibitors of M. tuberculosis RecA intein splicing | cell-free RecA intein splicing, fluorescence | inhibition, % (test concentration not listed) | 290,000 compounds, 0.75% hits; in the data active = inhibition above about 30%;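 also: 0% = vehicle wells and 100% = reference inhibitor control wells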
Active calls of the source: *; i = inactive; . = not tested or not shown; + = active, no number. In the library only some 4.7% were active in any assay of this set; here they are far more common. Rule as the data show it, unless noted: active = inhibition above about 30%; inactive = the rest.

SMILES	GDH-TPI counter	DUSP3 inh	Mtb FBA inh	CCHFV vOTU inh	SARS 3CLpro inh	RecA intein inh
CCC(c1nnnn1-c1ccc2c(c1)OCCO2)N1CCN(C(C)=O)CC1 (stereo unspecified)	.	.	.	8.4	.	.
Cc1c(O)c(CN2CCCC2)cc2c3c(c(=O)oc12)CCC3	14.7	-6.2	198.3*	-205.7	1.0	-393.2
CCN(CC)CCNC(=O)C(=O)NCC1OCCN1C(=O)c1ccc2c(c1)OCO2 (stereo unspecified)	.	5.7	.	.	-2.5	-3.2
O=c1[nH]cccc1-c1nc2ccccc2n1Cc1ccccc1F	5.2	5.3	121.8*	-87.8	2.1	-2.1
CCOc1ccc(C(=O)NCC(=O)N2CCc3ccccc3C2)cc1OCC	-4.1	19.9	-0.1	-8.7	0.5	-1.7
COc1cc2c(c(OC3OC(CO)C(O)C(O)C3O)c1)C(=O)CC(c1ccc(O)cc1)O2 (stereo unspecified)	.	.	.	-2.3	.	.
Cc1ccnc(NC(=O)COC(=O)C23CC4CC(CC(C4)C2)C3)n1	8.8	31.3	0.4	-2.5	4.7	3.1
COc1ccccc1NC(=O)COC(=O)c1cc2ccccc2cc1O	2.8	.	-3.8	13.1	.	.
O=C1NC(=Nc2ccccc2)S/C1=C\c1ccccc1	33.2*	16.0	-0.4	6.7	-6.2	3.4
COc1cc(C#Cc2c(-c3cncn3C)n(C)c3ccc(-c4ccc5[nH]ccc5c4)cc23)cc(OC)c1	12.9	.	46.5*	-7.3	.	.
O=[N+]([O-])c1cc(/C=N/NC(=S)Nc2ccccc2Cl)ccc1Cl	32.9*	37.6	-0.5	-12.8	4.6	2.2
Cc1ccc(SCc2[nH]nc3c2C(C(C)C)C(C#N)=C(N)O3)cc1 (stereo unspecified)	0.0	2.2	-0.9	16.6	0.9	7.2
Cc1cccn2c(=O)c3cc(C(=O)NCCc4ccccc4)c(=N)n(CC4CCCO4)c3nc12 (stereo unspecified)	1.5	6.8	118.6*	-86.7	1.8	i
CCS(=O)(=O)N1CCN(C(=O)c2ccc3nc(C)c(N(C)C(=O)CCc4ccccc4)n3c2)CC1	15.5	.	0.0	-13.8	.	.
Nc1[nH]c(C(=O)c2ccccc2)c(-c2ccncc2)c1C(=O)NCc1ccc(Cl)cc1	.	.	.	5.2	.	.
COCCOC(=O)c1c(N)n(Cc2ccco2)c2nc3ccccc3nc12	29.6	-22.6	150.3*	-192.3	-4.7	-135.1
CCS(=O)(=O)c1ccc(O)c(NC(=O)/C=C/c2ccc(Cl)cc2)c1	33.8*	7.4	-3.2	4.9	4.7	-2.8
CCCCC1(C)OC(=O)C(=Cc2ccc(N(C)C)cc2)C(=O)O1 (stereo unspecified)	39.8*	11.3	-2.9	9.3	2.2	-2.6
Cc1ccccc1Cc1c(C)nc2nc(SCC(=O)NCCCN3CCCCC3)nn2c1C	2.7	57.6*	4.3	.	2.4	.
CCN(CC(=O)Nc1ccc(OC)cc1)C(=O)CN1C(=O)NC(C)(c2ccc3ccccc3c2)C1=O (stereo unspecified)	0.0	23.9	0.3	0.6	-5.3	1.8
CCC(CO)Nc1ccn2nc(-c3ccccc3)cc2n1 (stereo unspecified)	3.1	.	18.0	-12.1	.	.
O=c1cc[nH]c2c1ccc1c(=O)cc[nH]c12	10.0	-10.3	23.9	-21.7	-3.7	-1.8
NNC(=O)c1sccc1OCc1ccc(F)cc1	-0.3	54.7*	3.9	1.1	1.8	7.9
Cc1ccccc1CN1[C@@H](C)[C@H](c2ccccc2)Oc2cccc(N3CCCC3)c2S1(=O)=O	.	.	.	8.9	.	.
Cc1ncc(CO)c(CO)c1O	9.8	.	3.8	2.2	.	-2.6
SMILES	GDH-TPI counter	DUSP3 inh	Mtb FBA inh	CCHFV vOTU inh	SARS 3CLpro inh	RecA intein inh
Nc1ccc(-c2nc3ccc(N)cc3[nH]2)cc1	17.9	37.2	+	-342.1	-3.6	-14.2
CC(=O)Nc1ccc(NC(=O)COc2ccc(-c3ccc(C#N)cc3)cc2)cc1	-2.9	.	3.0	2.7	.	.
COc1ccc2c(c1)CCCN2C(=O)C1CCCN(S(=O)(=O)c2cccs2)C1 (stereo unspecified)	.	.	.	1.0	.	.
Cc1ccc(-c2ccc(CCC(=O)O)n2CC(=O)O)cc1	10.2	-25.8	20.2	.	0.4	-2.3
COc1ccc(NC(=O)c2sc3nc(-c4cccnc4)ccc3c2N)cc1	39.3*	-8.8	-1.0	-7.2	0.9	-9.2
O=C(CSc1nnc(CNC(=O)c2ccco2)o1)Nc1cccc(F)c1	3.4	-27.1	-1.7	-14.8	8.4	0.1
c1cc2c3c(cccc3c1)NC1(CCCCCC1)N2	9.1	5.4	-6.9	5.5	1.3	25.6
CCCSCCCNC(=O)c1ccc(C)c(NC(=O)C2=C(C)OCCS2)c1	-11.8	-11.9	-2.0	7.8	6.4	7.2
CN(C(=O)CN1C(=O)S/C(=C\c2ccccc2)C1=O)C1CCS(=O)(=O)C1 (stereo unspecified)	44.8*	6.5	-2.5	13.9	0.7	2.5
COc1ccc(C(=O)Nc2cccc(/C=C(\CCC(=O)O)c3nc4ccccc4s3)c2)cc1	32.1*	26.3	1.6	10.0	-1.3	0.4
COc1ccc(/C=C(\NC(=O)/C=C/c2ccco2)C(=O)NCCc2nc3ccccc3[nH]2)cc1	37.1*	1.3	-0.3	-5.8	-0.1	5.6
CC(C)(O)C(=O)N=Nc1c(O)[nH]c2ccccc12	2.5	4.3	-1.4	-0.7	2.0	0.8
COC(=O)c1ccc(CNC(=O)COC(=O)/C=C/c2ccc(O)c(OC)c2)cc1	19.0	.	3.6	5.4	.	.
N#CC(C#N)=C1C=CC=CN1/C(=C\c1ccco1)C(=O)c1ccc(Br)cc1	37.4*	-8.9	-0.6	3.4	0.1	.
Nc1nc(Cl)nc2ncn(Cc3ccccc3)c12	-6.8	-27.5	3.0	-15.3	3.4	6.7
CN(C)c1ccc(/C=[N+](\[O-])C2SC(=S)N(C)C2(C)C)cc1 (stereo unspecified)	34.3*	17.4	-3.1	7.3	-2.8	-7.4
O=C(CCl)Nc1c2c(nn1-c1ccccc1)CSC2	-6.6	-14.4	-1.1	5.5	1.3	34.9*
Cc1cccc(C(=O)NC2C(=O)NNC2c2ccc(Cl)cc2)c1 (stereo unspecified)	3.1	10.8	-1.8	16.6	3.4	91.6*
CCCCNC(=O)N(O)C1N(/N=C/c2ccco2)C(=S)SC1(C)C (stereo unspecified)	43.7*	.	-2.0	4.1	.	.
CN(C)c1ccc(C(=O)NN2C(=O)c3ccccc3C2=O)cc1	11.2	20.1	0.9	5.1	1.0	-0.2
CC(NCC(=O)Nc1ccccc1C(=O)NC1CC1)c1ccc(S(C)(=O)=O)cc1 (stereo unspecified)	-3.2	.	5.8	12.4	.	.
COc1ccc(CNCc2cc3c(cc2[N+](=O)[O-])OCO3)cc1	2.5	53.0*	-1.1	5.0	-6.5	-4.8
O=c1cc(C=NNc2ccccc2)[nH]c(=O)[nH]1	21.6	.	-4.5	9.2	.	.
O=c1c2[nH]c3ccc(Br)cc3c2ncn1Cc1ccncc1	.	5.1	.	.	4.3	-1.9
O=C(CSc1ccc([N+](=O)[O-])cn1)Nc1nccs1	34.5*	33.9	-3.5	2.5	-2.3	-1.1
COc1cc2cc(CN(CCO)C(=O)c3cccs3)c(=O)[nH]c2cc1OC	37.2*	32.6	14.5	-7.5	4.6	-2.5
COCCNc1nc(N)c([N+](=O)[O-])c(NCc2ccccc2)n1	22.1	27.1	0.3	11.1	-0.4	-1.7
Cc1nc2ccccc2c(N)c1C(=O)/C=C/c1ccccc1	37.1*	10.7	1.0	7.8	9.1	-1.3
